{"source": "PubChem BioAssay AID449", "about": "(The Scripps Research Institute Molecular Screening Center, 2006)", "biological_target": "Sphingosine 1-phosphate receptor 1 (Homo sapiens) (UniProt P21453)", "sequence (P21453 whole entry, looked up)": "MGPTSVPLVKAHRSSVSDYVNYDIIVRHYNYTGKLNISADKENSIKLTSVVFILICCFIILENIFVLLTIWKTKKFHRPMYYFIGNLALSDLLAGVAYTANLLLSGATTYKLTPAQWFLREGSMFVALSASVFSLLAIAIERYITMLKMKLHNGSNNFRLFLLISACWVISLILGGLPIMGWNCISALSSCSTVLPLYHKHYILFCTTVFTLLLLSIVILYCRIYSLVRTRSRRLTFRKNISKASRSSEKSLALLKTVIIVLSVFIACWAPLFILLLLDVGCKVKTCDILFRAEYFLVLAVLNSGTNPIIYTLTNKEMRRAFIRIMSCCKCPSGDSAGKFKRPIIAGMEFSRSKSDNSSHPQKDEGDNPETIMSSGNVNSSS", "assay": "activation or potentiation of human S1P1 signaling – cell-based, primary and confirmation screens, CRE-bla reporter, primary screen (AID 449);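 also: forskolin at 4 µM as EC80 and the EC20 agonist is SEW2871; 100% = SEW2871 at its EC100 plus forskolin at EC80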", "settings": "S1P1 CRE-bla cells, forskolin, beta-lactamase FRET, potentiator mode, at 9.5 µM, stronger effect = higher value, 100% = saturating reference agonist, 0% = basal, S1P1 agonist co-added at EC20, 2 nM", "key": {"[1]": {"settings": "measured here: confirmation screen, triplicate average"}}, "note": "Among all 56,000 compounds or so, about 320 (0.57%) were called active.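 The calls were made as follows: active = activation above a cutoff set at the mean activation of all tested compounds plus 3 SD (cut at about 54% in these data); inactive = the rest, inconclusive results apart.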 The list comes from a sample in which actives are over-represented; it also holds similar structures and randomly drawn compounds.", "data": [{"smiles": "O=C(c1cccs1)N1CCCC(c2nc(-c3ccc(F)cc3)no2)C1", "note": "(stereo not given)", "values": [{"measurement": "activation", "value": "22.8% (inactive)"}]}, {"smiles": "O=C(c1cccc(C(=O)N2CCN(c3ccc(F)cc3)CC2)c1)N1CCN(c2ccc(F)cc2)CC1", "values": [{"measurement": "activation", "value": "46% (inactive)"}]}, {"smiles": "CCNC(=O)N1CCNC(=O)C1CC(=O)Nc1ccc(C(=O)OCC)cc1", "note": "(stereo not given)", "values": [{"measurement": "activation", "value": "-11.5% (inactive)"}]}, {"smiles": "COc1ccc(CCNC(=O)CN2CCC(n3nnc4cc(F)ccc43)CC2)cc1OC", "values": [{"measurement": "activation", "value": "-19.7% (inactive)"}]}, {"smiles": "CC12CCC(C(=O)N(CCC#N)CCC#N)(CC1=O)C2(C)C", "note": "(stereo not given)", "values": [{"measurement": "activation", "value": "-0.9% (inactive)"}]}, {"smiles": "Cn1c(=O)c2c(nc(SCCNS(=O)(=O)c3ccccc3)n2C)n(C)c1=O", "values": [{"measurement": "activation", "value": "-18.9% (inactive)"}]}, {"smiles": "Cc1ccnc(SCCn2c(N(C)Cc3ccccc3)nc3c2c(=O)n(C)c(=O)n3C)n1", "values": [{"measurement": "activation", "value": "-31.4% (inactive)"}]}, {"smiles": "O=C(Nc1ccccc1C(F)(F)F)c1cc(-c2ccc(O)cc2)on1", "values": [{"measurement": "activation", "value": "89% (active)"}, {"measurement": "activation", "setting": "[1]", "value": 96.3, "unit": "%"}]}, {"smiles": "CCOC(=O)C1CCN(c2ncnc3c2oc2ccc(Br)cc23)CC1", "values": [{"measurement": "activation", "value": "3.6% (inactive)"}]}, {"smiles": "CS(=O)(=O)N(Cc1nc2sc3c(c2c(=O)[nH]1)CCCC3)C1CCCCC1", "values": [{"measurement": "activation", "value": "-3.8% (inactive)"}]}, {"smiles": "COc1ccc(OC)c2[nH]c(=O)c(CCNC(=O)C(C)(C)C)cc12", "values": [{"measurement": "activation", "value": "-8.4% (inactive)"}]}, {"smiles": "CC(C)(C)Nc1c(N)c(=O)oc2ccccc12", "values": [{"measurement": "activation", "value": "9.1% (inactive)"}]}, {"smiles": "COc1ccc(-n2c(C)cc(C(=O)CSc3nnc(-c4cccs4)o3)c2C)cc1", "values": [{"measurement": "activation", "value": "114% (active)"}, {"measurement": "activation", "setting": "[1]", "value": 111, "unit": "%"}]}, {"smiles": "Fc1ccc2nc(N3CCCCC3)sc2c1", "values": [{"measurement": "activation", "value": "-23.5% (inactive)"}]}, {"smiles": "CCN(CC)P(=O)(C(NC(=O)OC)C(F)(F)C(F)(F)C(F)(F)C(F)F)N(CC)CC", "note": "(stereo not given)", "values": [{"measurement": "activation", "value": "2.6% (inactive)"}]}, {"smiles": "COc1ccc(OC)c(C(=O)CSc2nnc(-c3cccs3)o2)c1", "values": [{"measurement": "activation", "value": "-31.3% (inactive)"}]}, {"smiles": "CN(C)/C=C1/C(=O)Nc2ccccc21", "values": [{"measurement": "activation", "value": "-14.3% (inactive)"}]}, {"smiles": "COc1cc(OC)cc(C(=O)Nc2ncc3c(n2)CC(C)(C)CC3=O)c1", "values": [{"measurement": "activation", "value": "-4.2% (inactive)"}]}, {"smiles": "Cc1ccc(Cn2c(NC(=O)c3ccco3)nc3ccccc32)cc1", "values": [{"measurement": "activation", "value": "-7.4% (inactive)"}]}, {"smiles": "Cc1cccc(-c2noc(-c3ccc(F)cc3)n2)c1", "values": [{"measurement": "activation", "value": "1% (inactive)"}]}, {"smiles": "COCCOC(=O)C1=C(C)N=c2s/c(=C\\c3cccs3)c(=O)n2C1c1cccs1", "note": "(stereo not given)", "values": [{"measurement": "activation", "value": "2.2% (inactive)"}]}, {"smiles": "O=c1c2[nH]c3ccc(Cl)cc3c2ncn1Cc1ccccn1", "values": [{"measurement": "activation", "value": "-22.3% (inactive)"}]}, {"smiles": "CCOc1cc(/C=N/n2cnnc2)c(Br)cc1O", "values": [{"measurement": "activation", "value": "-9.1% (inactive)"}]}]}
